A number with no mark means an inactive call. Active and inactive are the calls of the source. The rule behind the calls is not given here. Some results are limits rather than exact numbers.

The nature of the experiment: Biochemical counterscreen for C difficile toxins, absence of UDPG, inhibitor dose response (AID 720650). The settings on record: series mostly up to 19.5 µM; activity change, negative = inhibition: at the top concentration.
`C[C@H](CO)N1C[C@H](C)[C@@H](CN(C)C(=O)Nc2ccc(C(F)(F)F)cc2)Oc2c(NS(=O)(=O)c3cn(C)cn3)cccc2C1=O`: the AC50 was more than 39 µM.
Still for that read-out and setting: the figure for `CC(C)NC(=O)N1CC[C@@H]2[C@@H](CO)N(C)c3ccc(-c4ccc(F)cc4)cc3[C@@H]21` is 4.11 µM (active); for `CN1c2ccc(-c3ccccc3)cc2[C@H]2[C@H](CCN2C(=O)CN2CCOCC2)[C@H]1CO` it is 7.83 µM (active).
Consider `COc1cc2c(cc1N)-c1ccc(N)cc1C2=O`, for which the AC50 was 1.18 µM (active).
Regarding `CNC(=O)C[C@@H]1CC[C@H]2[C@H](COc3ccc(NS(=O)(=O)c4ccccc4C)cc3C(=O)N2C)O1`, the “activity change, negative = inhibition” value was -5.07%.
Consider `Cc1ccc(C2=NS(=O)(=O)N(C)C(C(=O)NCc3cccs3)=C2)cc1`, for which the “activity change, negative = inhibition” value was -9.62%.
Regarding `Cc1c(C(=O)c2ccccc2)c2ccccn2c1CCc1ccccn1`, the “activity change, negative = inhibition” value was 1.91%.
For the compound `COc1ccc(C(=O)OCC(=O)Nc2ccc3[nH]c(=O)[nH]c3c2)c(OC)c1OC`, the “activity change, negative = inhibition” value is -9.79%.
As to `COc1ccc(C(=O)Nc2ccccc2C(=O)O)cc1Cl`, the AC50 is more than 39 µM.
As for `COc1ccc(NS(=O)(=O)c2cc(N=Nc3c(O)[nH]c(=O)[nH]c3=O)ccc2Cl)cc1`, the “activity change, negative = inhibition” value is -5.06%.
With `CCC(=O)c1cn(CC(=O)Nc2cccc(C)c2C)c2ccccc12`, the “activity change, negative = inhibition” value was -3.61%.
Same read-out and setting: for `Cc1ccc(-c2cc(C(=O)OC3CCOC3=O)c3ccccc3n2)c(C)c1` (centres undefined) the value was -6.55%.
As to `C[C@H](CO)N1C[C@H](C)[C@@H](CN(C)C(=O)Nc2ccc(C(F)(F)F)cc2)Oc2c(NS(=O)(=O)c3cccs3)cccc2C1=O`, the AC50 was more than 39 µM.
In the case of `Cc1cc(N2CCCC2=O)cc(C)c1S(=O)(=O)Nc1c(C)nn(C)c1C`, the “activity change, negative = inhibition” value was -5.53%.
As to `Nc1nc(Cl)cc(NCCc2ccc(O)cc2)n1`, the AC50 is 21.8 µM (active).
`COC(=O)C1=C(c2ccc(OCc3ccccc3)cc2)C[C@@H]2CC[C@H]1N2C(=O)NCCCc1ccccc1`: the “activity change, negative = inhibition” value was -7.81%.
For `O=S(=O)(c1ccccc1)N1CCN=C1SCc1ccccc1`, the AC50 is more than 39 µM.
Take `CCCCn1c(=S)[nH]c2c(=O)n(C)c(=O)n(C)c21`: the AC50 was 14.9 µM (active).
Take `COC(=O)c1ccc(OC(=O)c2ccc(OC)cc2)c(OC)c1`: the “activity change, negative = inhibition” value was 5.2%.
The same measure, in the same setting: the figure for `CC(C)CNC(=O)C(=O)NCC1CCCN1S(=O)(=O)c1cccs1` (centres undefined) is -5.14%; for `CCCC(=O)Nc1ccc2c(c1)OC[C@H](C)N(CC1CCCC1)C[C@H](C)[C@@H](OC)CN(C)C2=O` it is 6.08%; for `Cc1ccc(S(=O)(=O)N2CCC(C(=O)OCC(=O)NCCc3ccccc3)CC2)cc1C` it is 6.81%.
Turning to `COc1ccc(C)cc1NC(=O)C(OC(=O)C1=NNC(=O)CC1)c1ccccc1` (centres undefined), the “activity change, negative = inhibition” value was 1.41%.
Same read-out and setting: for `O=C(Cc1ccccn1)c1ccncc1` the value was -8.24%.

Source of the values: PubChem BioAssay AID720650 (Broad Institute, 2013).
